# Data reported in PubChem BioAssay (EPA / NIEHS).
# The source made the active and inactive calls. How the source made its calls: active means hit-call score of the fitted dose curve at least 0.9, where 1 is the maximum; inactive means score below 0.9.
# Read-out: Pyruvate Dehydrogenase Kinase 4 (PDK4), PDK4 (gene 5166)
# Assay: LTEA_HepaRG_PDK4: Life Technologies and Expression Analysis (LTEA) Assay for Pyruvate Dehydrogenase Kinase 4 (PDK4) using HepaRG (AID 2283525)
# Details: mRNA level, 48 h; actives raise or lower the signal
# How it was run: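 Eight-point, half-log concentration series (max 100 uM, 0.5% DMSO) applied to differentiated HepaRG cells for 48 h in duplicate. Endpoint: PDK4 mRNA induction or repression by qRT-PCR against DMSO baseline.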
# Nuclear factor erythroid 2-related factor 2 (Homo sapiens), sequence (Q16236 whole entry, looked up): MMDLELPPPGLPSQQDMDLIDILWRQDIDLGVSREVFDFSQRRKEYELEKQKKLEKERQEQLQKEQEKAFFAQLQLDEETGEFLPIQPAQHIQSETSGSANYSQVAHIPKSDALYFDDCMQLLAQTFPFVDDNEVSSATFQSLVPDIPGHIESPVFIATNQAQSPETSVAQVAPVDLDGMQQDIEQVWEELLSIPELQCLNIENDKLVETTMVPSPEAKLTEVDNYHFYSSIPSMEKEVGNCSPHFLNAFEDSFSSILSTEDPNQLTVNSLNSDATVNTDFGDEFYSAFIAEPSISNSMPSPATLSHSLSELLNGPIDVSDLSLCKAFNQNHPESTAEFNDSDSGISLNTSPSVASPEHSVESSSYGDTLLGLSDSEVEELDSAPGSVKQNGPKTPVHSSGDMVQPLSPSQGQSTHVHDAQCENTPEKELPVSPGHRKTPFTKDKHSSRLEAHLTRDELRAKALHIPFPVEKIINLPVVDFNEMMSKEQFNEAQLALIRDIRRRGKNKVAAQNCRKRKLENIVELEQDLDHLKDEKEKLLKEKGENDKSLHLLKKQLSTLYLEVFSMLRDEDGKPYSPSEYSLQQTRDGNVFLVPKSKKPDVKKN
SMILES,outcome,AC50
CNC(=O)Oc1cccc2ccccc12,inactive,
CC(C)N1C(=O)N(c2ccccc2)CSC1=NC(C)(C)C,,87.8 µM (active)
CCSC(=O)N1CCCCCC1,inactive,
COP(=O)(OC)O/C(C)=C/C(=O)N(C)C,inactive,
Nc1c(Cl)c(F)nc(OCC(=O)O)c1Cl,inactive,
Cc1cc(C)nc(Nc2ccccc2)n1,inactive,
O=C(O)c1c(Cl)ccc2cc(Cl)cnc12,inactive,
N#Cc1c(Cl)cccc1Cl,inactive,
CC1(C)C(C(=O)OC(C#N)c2cccc(Oc3ccccc3)c2)C1(C)C (stereo not drawn),inactive,
COCC(C)N(C(=O)CCl)c1c(C)csc1C (stereo not drawn),inactive,
Cc1c(COC(=O)[C@@H]2[C@H](/C=C(\Cl)C(F)(F)F)C2(C)C)cccc1-c1ccccc1,inactive,
CCCN(CC)CC1COC2(CCC(C(C)(C)C)CC2)O1 (stereo not drawn),inactive,
COC(=O)c1c(C(F)F)nc(C(F)(F)F)c(C2=NCCS2)c1CC(C)C,inactive,
CCCCC(O)(Cn1cncn1)c1ccc(Cl)cc1Cl (stereo not drawn),,78.8 µM (active)
CC(C)N1C(=O)c2ccccc2NS1(=O)=O,inactive,
CCOP(=S)(OCC)Oc1nc(Cl)n(C(C)C)n1,,1.82 µM (active)

# Read-out: NAD(P)H dehydrogenase [quinone] 1 (NQO1), NQO1 (gene 1728)
# Assay: LTEA_HepaRG_NQO1: Life Technologies and Expression Analysis (LTEA) Assay for NAD(P)H dehydrogenase [quinone] 1 (NQO1) using HepaRG (AID 2283526)
# Details: mRNA level, 48 h; actives raise or lower the signal
# How it was run: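 Transcript induction or suppression is quantified by qRT-PCR in human HepaRG liver cells dosed for 48 hours. Eight half-log concentrations topping at 100 uM are used, with 0.5% DMSO as vehicle and baseline.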
SMILES,outcome,AC50
C=C(C)CN(CC)c1c([N+](=O)[O-])cc(C(F)(F)F)cc1[N+](=O)[O-],inactive,
N#Cc1c[nH]cc1-c1cccc2c1OC(F)(F)O2,inactive,
CCOc1nc(C(Cl)(Cl)Cl)ns1,,0.993 µM (active)
CCN(CC)c1nc(C)cc(OP(=S)(OC)OC)n1,inactive,
O=C(Nc1ccccc1-c1ccc(Cl)cc1)c1cccnc1Cl,inactive,
COC(=O)NS(=O)(=O)c1ccc(N)cc1,inactive,
CC(C)NC(=O)N1CC(=O)N(c2cc(Cl)cc(Cl)c2)C1=O,inactive,
CC(C)Oc1cccc(NC(=O)c2ccccc2C(F)(F)F)c1,inactive,
O=C1C2CC=CCC2C(=O)N1SC(Cl)(Cl)Cl (stereo not drawn),inactive,
OC(c1ccc(Cl)cc1)(c1ccc(Cl)cc1)C(Cl)(Cl)Cl,,93 µM (active)
COc1ccc(-c2ccccc2)cc1NNC(=O)OC(C)C,inactive,
CCCC(=NOCC)C1=C(O)CC(CC(C)SCC)CC1=O (stereo not drawn),inactive,
CC(C)=CC1C(C(=O)OCc2coc(Cc3ccccc3)c2)C1(C)C (stereo not drawn),inactive,
CC1(C)C(C=C(Cl)Cl)C1C(=O)OC(C#N)c1cccc(Oc2ccccc2)c1 (stereo not drawn),inactive,
CO/N=C(/C1=NOCCO1)c1ccccc1Oc1ncnc(Oc2ccccc2Cl)c1F,inactive,
CNC(=O)N(C)c1nnc(C(C)(C)C)s1,inactive,
N#CN=C1SCCN1Cc1ccc(Cl)nc1,inactive,
CCCCOCN(C(=O)CCl)c1c(CC)cccc1CC,inactive,

SMILES,outcome,AC50
Nc1cnn(-c2ccccc2)c(=O)c1Cl,inactive,
O=c1n(Cl)c(=O)n(Cl)c(=O)n1Cl,inactive,
CNC(=O)Oc1cccc2ccccc12,inactive,
CC(C)N1C(=O)N(c2ccccc2)CSC1=NC(C)(C)C,inactive,
CCSC(=O)N1CCCCCC1,inactive,
COP(=O)(OC)O/C(C)=C/C(=O)N(C)C,inactive,
Nc1c(Cl)c(F)nc(OCC(=O)O)c1Cl,inactive,
Cc1cc(C)nc(Nc2ccccc2)n1,inactive,
O=C(O)c1c(Cl)ccc2cc(Cl)cnc12,inactive,
N#Cc1c(Cl)cccc1Cl,inactive,
CC1(C)C(C(=O)OC(C#N)c2cccc(Oc3ccccc3)c2)C1(C)C (stereo not drawn),inactive,
COCC(C)N(C(=O)CCl)c1c(C)csc1C (stereo not drawn),inactive,
Cc1c(COC(=O)[C@@H]2[C@H](/C=C(\Cl)C(F)(F)F)C2(C)C)cccc1-c1ccccc1,inactive,
CCCN(CC)CC1COC2(CCC(C(C)(C)C)CC2)O1 (stereo not drawn),inactive,
COC(=O)c1c(C(F)F)nc(C(F)(F)F)c(C2=NCCS2)c1CC(C)C,inactive,
CCCCC(O)(Cn1cncn1)c1ccc(Cl)cc1Cl (stereo not drawn),,50 µM (active)
CC(C)N1C(=O)c2ccccc2NS1(=O)=O,inactive,
CCOP(=S)(OCC)Oc1nc(Cl)n(C(C)C)n1,inactive,

# Read-out: Nuclear factor erythroid 2-related factor 2 (Homo sapiens) (UniProt Q16236)
# Assay: LTEA_HepaRG_NFE2L2: Life Technologies and Expression Analysis (LTEA) Assay for Nuclear factor erythroid 2-related factor 2 (NFE2L2) Transcription Factor using HepaRG (AID 2283527);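 on outcome: TaqMan qRT-PCR transcript level normalised to ACTB GAPDH and POLR2A housekeeping genes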
# Details: mRNA level, 48 h; actives raise or lower the signal
# How it was run: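 Human liver HepaRG line treated in duplicate for 48 h with an eight-point series topping at 100 uM. Gene expression of NFE2L2 by qRT-PCR, bidirectionally fitted against the vehicle control.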
SMILES,outcome,AC50
C=C(C)CN(CC)c1c([N+](=O)[O-])cc(C(F)(F)F)cc1[N+](=O)[O-],inactive,
N#Cc1c[nH]cc1-c1cccc2c1OC(F)(F)O2,,84.7 µM (active)
CCOc1nc(C(Cl)(Cl)Cl)ns1,,1.12 µM (active)
CCN(CC)c1nc(C)cc(OP(=S)(OC)OC)n1,inactive,
O=C(Nc1ccccc1-c1ccc(Cl)cc1)c1cccnc1Cl,inactive,
COC(=O)NS(=O)(=O)c1ccc(N)cc1,inactive,
CC(C)NC(=O)N1CC(=O)N(c2cc(Cl)cc(Cl)c2)C1=O,,13.1 µM (active)
CC(C)Oc1cccc(NC(=O)c2ccccc2C(F)(F)F)c1,inactive,
O=C1C2CC=CCC2C(=O)N1SC(Cl)(Cl)Cl (stereo not drawn),inactive,
OC(c1ccc(Cl)cc1)(c1ccc(Cl)cc1)C(Cl)(Cl)Cl,,71 µM (active)
COc1ccc(-c2ccccc2)cc1NNC(=O)OC(C)C,inactive,
CCCC(=NOCC)C1=C(O)CC(CC(C)SCC)CC1=O (stereo not drawn),inactive,
CC(C)=CC1C(C(=O)OCc2coc(Cc3ccccc3)c2)C1(C)C (stereo not drawn),inactive,
CC1(C)C(C=C(Cl)Cl)C1C(=O)OC(C#N)c1cccc(Oc2ccccc2)c1 (stereo not drawn),inactive,
CO/N=C(/C1=NOCCO1)c1ccccc1Oc1ncnc(Oc2ccccc2Cl)c1F,,50 µM (active)
CNC(=O)N(C)c1nnc(C(C)(C)C)s1,inactive,
N#CN=C1SCCN1Cc1ccc(Cl)nc1,inactive,
CCCCOCN(C(=O)CCl)c1c(CC)cccc1CC,inactive,

SMILES,outcome,AC50
Nc1cnn(-c2ccccc2)c(=O)c1Cl,inactive,
O=c1n(Cl)c(=O)n(Cl)c(=O)n1Cl,inactive,
CNC(=O)Oc1cccc2ccccc12,inactive,
CC(C)N1C(=O)N(c2ccccc2)CSC1=NC(C)(C)C,inactive,
CCSC(=O)N1CCCCCC1,inactive,
COP(=O)(OC)O/C(C)=C/C(=O)N(C)C,inactive,
Nc1c(Cl)c(F)nc(OCC(=O)O)c1Cl,inactive,
Cc1cc(C)nc(Nc2ccccc2)n1,inactive,
O=C(O)c1c(Cl)ccc2cc(Cl)cnc12,inactive,
N#Cc1c(Cl)cccc1Cl,inactive,
CC1(C)C(C(=O)OC(C#N)c2cccc(Oc3ccccc3)c2)C1(C)C (stereo not drawn),inactive,
COCC(C)N(C(=O)CCl)c1c(C)csc1C (stereo not drawn),inactive,
Cc1c(COC(=O)[C@@H]2[C@H](/C=C(\Cl)C(F)(F)F)C2(C)C)cccc1-c1ccccc1,inactive,
CCCN(CC)CC1COC2(CCC(C(C)(C)C)CC2)O1 (stereo not drawn),inactive,
COC(=O)c1c(C(F)F)nc(C(F)(F)F)c(C2=NCCS2)c1CC(C)C,inactive,
CCCCC(O)(Cn1cncn1)c1ccc(Cl)cc1Cl (stereo not drawn),,50 µM (active)
CC(C)N1C(=O)c2ccccc2NS1(=O)=O,inactive,
CCOP(=S)(OCC)Oc1nc(Cl)n(C(C)C)n1,inactive,
